# Reference: PubChem BioAssay AID652017 (The Scripps Research Institute Molecular Screening Center, 2013)
# Values joined by “and” are separate entries in the source; they are usually repeats but may differ in a detail not shown here. Equal values may be shown once. Screen size: about 370,000 compounds; about 3,800 (1%) were called active. No stated cut-off is given here; in the data, active means activation above about 7.8%; inactive means the rest. The list comes from a sample in which actives are over-represented; it also holds similar structures and randomly drawn compounds.
# Assay: SMARCA2 (BRM) function activators, primary screen, cell-based, luminescence, high throughput (AID 652017);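 further: 0% = vehicle wells and 100% = reference activator wells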
# Settings: MG213 cells, MMTV-luciferase reporter, dexamethasone, overnight; at 9.1 µM; hits give high values
row,SMILES,activation
1,O=C(CCl)NC1CCCCN(Cc2cccc(C(F)(F)F)c2)C1=O (centres undefined),-2.12% (inactive)
2,Cc1ccc(CN(N=Nc2nonc2N)c2nonc2N)c(C)c1,-3.9% (inactive)
3,COc1cc(NC(=O)C2CCCN(S(=O)(=O)c3ccc(C(C)(C)C)cc3)C2)cc(OC)c1 (centres undefined),2.08% (inactive)
4,Cc1ccc(S(=O)(=O)NC(C)C(=O)NCc2ccc(Cl)cc2)cc1 (centres undefined),8.48% (active)
5,Cc1ccc(Cn2cc(CN3[C@@H](CC(C)C)COc4ccc(Cl)cc4S3(=O)=O)nn2)cc1,0.91% (inactive)
6,C[C@H]1CN([C@@H](C)CO)C(=O)Cc2cc(NS(C)(=O)=O)ccc2O[C@@H]1CN(C)CC1CC1,0.45% (inactive)
7,Nc1ccc2c(c1)C(=Cc1cccnc1)c1ccccc1-2,0.27% (inactive)
8,NC(=O)Cc1ccc2sc(-c3ccccc3)nc2c1,2.7% (inactive)
9,COC(=O)c1sc(-c2ccc(C(C)(C)C)cc2)cc1NC(=O)/C=C/C(=O)O,9.14% (active)
10,CC(NC(=O)c1ccc(Cl)cc1)C(=O)N1CCCCC1 (centres undefined),0.9% (inactive)
11,O=C(NCCC1=CCCCC1)C1CCN(S(=O)(=O)c2ccc(Cl)s2)CC1,-6.89% (inactive)
12,COc1ccc(C(=O)N/N=c2\oc3ccccc3cc2C(N)=O)cc1,9.22% (active)
13,Cn1cc(/C=C/C(=O)N2CCCC(C(=O)c3ccc(C(F)(F)F)cc3)C2)cn1 (centres undefined),9.62% (active)
14,CC(=O)OCCN1CCCC12CCC(c1ccccc1)CC2 (centres undefined),-0.56% (inactive)
15,CCOC(=O)Nc1ccc(S(=O)(=O)N(C)C(C)C)cc1,-0.48% (inactive)
16,COc1ccc(N2CCN(C(=S)Nc3ccc(S(N)(=O)=O)cc3)CC2)cc1,-1.43% (inactive)
17,CCCCn1nc(C(=O)Nc2cccc(C(=O)NC3CC3)c2)c2ccccc2c1=O,1.35% (inactive)
18,Fc1ccc(CNc2nc3ccccc3n3nnnc23)cc1,10.3% (active)
19,Cc1csc(Nc2ccc(Cl)cc2)[n+]1-c1ccc(Cl)cc1,-3.27% (inactive)
20,Cc1ccc(C)c(NC(=O)CCS(=O)(=O)c2ccccc2)c1,0.55% (inactive)
21,CN(C)CC(=O)N[C@@H]1C[C@@H]2O[C@H](CO)CC[C@@H]2O[C@@H]1CCc1ccc(C#Cc2ccccc2)cc1,0.56% (inactive)
22,COc1ccnc(C(=O)N2CCC(Oc3cccnc3)CC2)c1,3.85% (inactive)
23,CC(=O)c1sc(N)nc1C,-0.52% (inactive) and -1.75% (inactive)
24,CCC(NC(=O)C1C2C=CC3(CN(Cc4ccccc4)C(=O)C13)O2)c1ccccc1 (centres undefined),-1.92% (inactive)
